Assay [1] in a line: binders of probe aFSTL3 on microarray, primary screen, stem cell growth factor project, biochemical, small-molecule microarray, fluorescence 635/667 (AID 1064).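 Also: measures binding of the biotinylated anti-FSTL3 antibody to printed compounds.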 As to conditions: higher = more signal.
Assay [2] can be described thus: binders from COS7 lysate, DM2A8 probe, primary screen, torsin A project, cell lysate, small-molecule microarray, fluorescence 635/667 (AID 1065). The following applies: higher = more signal, COS7 lysate expressing mutant human TOR1A.
Assay [3] can be described thus: binders of probe aFGF2 on microarray, primary screen, stem cell growth factor project, biochemical, small-molecule microarray, fluorescence 635/667 (AID 1067).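 Also: measures binding of biotinylated aFGF2 protein to printed compounds on slides; z-score merges feature fluorescence and signal-to-noise across triplicate slides.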 The following applies: higher = more signal.
Assay [4] in a line: binders of probe aFGF10 on microarray, primary screen, stem cell growth factor project, biochemical, small-molecule microarray, fluorescence 635/667 (AID 1071).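 Also: score merges 667 nm spot intensity and signal to noise from triplicate slides.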 The following applies: higher = more signal.
The target of assay [5] is Neurogenic locus notch homolog protein 2 (Homo sapiens) (UniProt Q04721). The experiment in a line: Notch2 binders on small-molecule microarrays, primary screen, biochemical, small-molecule microarray, 635 nm fluorescence, stem cell growth factors (AID 1073). The following applies: Notch2 binding, higher = more signal.
In assay [6] the target is Pro-neuregulin-1, membrane-bound isoform (Homo sapiens) (UniProt Q02297). The experiment in a line: NRG1 binders on small-molecule microarrays, primary screen, psychiatric disease protein project, biochemical, small-molecule microarray, fluorescence 635/667 (AID 1075).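 Also: score combines 667 nm spot fluorescence with signal to noise.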 As to conditions: NRG1 binding, 635 nm fluorescence, higher = more signal.
Assay [7] has as its system Neuregulin-1 EGF-like domain. Briefly: binders of neuregulin-1 EGF-like domain, primary screen, biochemical, small-molecule microarray, 635 nm fluorescence (AID 1081).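 Also: binding of the protein to compounds printed on small-molecule microarray slides.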 As to conditions: small-molecule microarray binding, higher = more signal.
Assay [8] is described as follows: FRG1 promoter luciferase signal modulators, primary screen, FRG1 inhibition for FSHD, cell-based, C2C12 myotubes, firefly/Renilla luciferase, luminescence (AID 1084). As to conditions: higher = more signal, called active from +8 up or from −8 down.
Assay [9] is described as follows: binders of probe aFST on microarray, primary screen, stem cell growth factor project, biochemical, small-molecule microarray, fluorescence 635/667 (AID 1086).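 Also: score merges 667 nm fluorescence with signal-to-noise of each printed compound spot.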 As to conditions: higher = more signal.
A short description of assay [10]: binders of probe aHhip on microarray, primary screen, stem cell growth factor project, biochemical, small-molecule microarray, fluorescence 635/667 (AID 1087).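 Also: score merges spot fluorescence at 667nm with spot signal to noise ratio.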 The following applies: higher = more signal.

Molecules are shown by their SMILES. Active and inactive are the calls of the source.

Neurogenic locus notch homolog protein 2 (Homo sapiens), sequence (Q04721 whole entry, looked up, canonical isoform): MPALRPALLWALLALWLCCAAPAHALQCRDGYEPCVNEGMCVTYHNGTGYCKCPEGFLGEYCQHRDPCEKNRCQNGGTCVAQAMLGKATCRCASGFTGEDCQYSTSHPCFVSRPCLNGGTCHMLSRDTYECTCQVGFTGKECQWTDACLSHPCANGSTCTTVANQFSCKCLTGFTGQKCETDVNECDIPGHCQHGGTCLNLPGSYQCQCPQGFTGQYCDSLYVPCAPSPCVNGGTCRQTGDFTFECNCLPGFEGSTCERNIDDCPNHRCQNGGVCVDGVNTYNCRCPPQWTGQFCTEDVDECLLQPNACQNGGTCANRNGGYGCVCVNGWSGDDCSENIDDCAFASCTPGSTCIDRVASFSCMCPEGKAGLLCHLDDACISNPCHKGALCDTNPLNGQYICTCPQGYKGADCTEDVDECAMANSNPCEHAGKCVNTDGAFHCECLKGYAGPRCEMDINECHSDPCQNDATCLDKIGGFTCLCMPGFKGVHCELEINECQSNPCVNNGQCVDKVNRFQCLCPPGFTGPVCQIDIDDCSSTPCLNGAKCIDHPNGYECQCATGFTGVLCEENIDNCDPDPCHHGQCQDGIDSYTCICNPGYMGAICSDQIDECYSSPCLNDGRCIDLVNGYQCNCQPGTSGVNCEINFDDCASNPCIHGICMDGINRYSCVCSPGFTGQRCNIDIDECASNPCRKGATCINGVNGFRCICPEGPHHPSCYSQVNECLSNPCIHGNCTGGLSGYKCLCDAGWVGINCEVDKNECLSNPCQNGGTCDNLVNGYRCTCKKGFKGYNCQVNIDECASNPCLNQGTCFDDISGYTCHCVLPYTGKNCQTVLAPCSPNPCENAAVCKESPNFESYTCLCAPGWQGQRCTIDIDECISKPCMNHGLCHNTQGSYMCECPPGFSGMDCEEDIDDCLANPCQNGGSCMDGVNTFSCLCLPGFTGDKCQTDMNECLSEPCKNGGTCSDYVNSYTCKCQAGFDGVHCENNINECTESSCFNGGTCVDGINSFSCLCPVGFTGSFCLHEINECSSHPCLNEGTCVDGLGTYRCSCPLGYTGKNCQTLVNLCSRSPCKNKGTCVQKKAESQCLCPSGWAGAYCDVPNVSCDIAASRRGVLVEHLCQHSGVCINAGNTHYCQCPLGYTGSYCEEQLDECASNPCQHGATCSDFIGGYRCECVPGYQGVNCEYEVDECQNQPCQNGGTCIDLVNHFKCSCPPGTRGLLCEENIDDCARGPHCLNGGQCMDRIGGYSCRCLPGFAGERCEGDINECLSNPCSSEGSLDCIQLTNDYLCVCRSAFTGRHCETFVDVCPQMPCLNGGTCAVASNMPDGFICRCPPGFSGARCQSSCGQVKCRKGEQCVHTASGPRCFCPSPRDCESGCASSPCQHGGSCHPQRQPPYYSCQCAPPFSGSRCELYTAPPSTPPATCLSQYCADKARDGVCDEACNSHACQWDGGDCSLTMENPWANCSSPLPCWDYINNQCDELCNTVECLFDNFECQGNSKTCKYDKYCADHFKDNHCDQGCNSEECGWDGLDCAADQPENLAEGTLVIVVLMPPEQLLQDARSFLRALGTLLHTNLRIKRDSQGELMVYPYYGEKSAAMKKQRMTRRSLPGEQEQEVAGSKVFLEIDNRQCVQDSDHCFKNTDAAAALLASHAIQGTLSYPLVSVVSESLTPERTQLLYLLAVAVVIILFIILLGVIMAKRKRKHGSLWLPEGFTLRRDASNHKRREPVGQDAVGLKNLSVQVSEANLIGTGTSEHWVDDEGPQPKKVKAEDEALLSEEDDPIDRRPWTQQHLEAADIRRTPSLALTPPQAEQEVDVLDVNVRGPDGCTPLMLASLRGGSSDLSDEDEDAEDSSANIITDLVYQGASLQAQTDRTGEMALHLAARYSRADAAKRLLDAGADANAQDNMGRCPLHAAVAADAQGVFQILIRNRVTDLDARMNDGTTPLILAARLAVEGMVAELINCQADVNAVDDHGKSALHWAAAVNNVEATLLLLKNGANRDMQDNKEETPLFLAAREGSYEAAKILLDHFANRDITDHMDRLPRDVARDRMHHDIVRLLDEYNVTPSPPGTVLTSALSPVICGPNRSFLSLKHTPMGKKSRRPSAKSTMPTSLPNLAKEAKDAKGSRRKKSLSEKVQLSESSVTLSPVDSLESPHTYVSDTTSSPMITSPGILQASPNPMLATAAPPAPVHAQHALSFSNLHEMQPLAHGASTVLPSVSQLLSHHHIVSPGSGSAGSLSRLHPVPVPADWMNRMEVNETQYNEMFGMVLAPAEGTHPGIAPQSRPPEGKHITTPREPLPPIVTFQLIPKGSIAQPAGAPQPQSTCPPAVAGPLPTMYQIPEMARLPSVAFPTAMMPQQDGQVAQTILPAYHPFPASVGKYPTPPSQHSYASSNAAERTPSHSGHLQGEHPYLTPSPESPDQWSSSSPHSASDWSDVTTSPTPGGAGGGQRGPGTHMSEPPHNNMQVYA
Pro-neuregulin-1, membrane-bound isoform (Homo sapiens), sequence (Q02297 whole entry, looked up, the tested form may be a part, canonical isoform): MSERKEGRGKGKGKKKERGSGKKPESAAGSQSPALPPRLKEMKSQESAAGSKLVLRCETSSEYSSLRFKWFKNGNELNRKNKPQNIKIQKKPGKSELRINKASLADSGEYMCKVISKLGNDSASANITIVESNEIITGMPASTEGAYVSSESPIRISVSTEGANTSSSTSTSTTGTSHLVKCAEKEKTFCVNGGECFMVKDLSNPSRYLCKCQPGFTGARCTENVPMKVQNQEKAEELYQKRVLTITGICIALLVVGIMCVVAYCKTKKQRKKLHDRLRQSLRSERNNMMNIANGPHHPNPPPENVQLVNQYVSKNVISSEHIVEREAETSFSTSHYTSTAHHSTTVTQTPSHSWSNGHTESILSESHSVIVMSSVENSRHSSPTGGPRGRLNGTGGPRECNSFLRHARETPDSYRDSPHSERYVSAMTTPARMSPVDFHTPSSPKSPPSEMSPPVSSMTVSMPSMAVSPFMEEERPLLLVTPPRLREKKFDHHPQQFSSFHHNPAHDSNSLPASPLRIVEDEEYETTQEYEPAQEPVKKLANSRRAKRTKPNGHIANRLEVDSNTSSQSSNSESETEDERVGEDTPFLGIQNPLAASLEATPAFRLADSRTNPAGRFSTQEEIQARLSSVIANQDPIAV

For the molecule `C=CCN1C(=O)[C@]2(CCC(=O)OC(C)(C)C)N=C(c3ccc(OCCCO)cc3)O[C@@H]2c2ccccc21`, the composite z-score was 0.369 in [1]; 0.401 in assay [2]; -0.0791 in assay [3]; -0.475 in assay [4]; 0.729 in [5]; 0.811 in assay [6]. The composite z-score is 0.542 in [7], 0.0909 in assay [9] and -0.0994 in [10]. Also, in assay [8], the z-score is -2.29 (inactive).
In the case of `C=CCNC(=O)[C@@H]1[C@H]2C(=O)O[C@H](c3ccccc3)[C@H](c3ccccc3)N2[C@H](c2ccc(OCCO)cc2)[C@@]12C(=O)N(C(=O)OCCOC)c1ccc(C#Cc3ccc(OC)cc3)cc12`, the composite z-score in [1] is -0.412; in assay [2], 0.1; in [3] it was -0.126; in assay [4], 0.0179; in [5], 0.801; in assay [6], 1.1. Besides, the composite z-score is 1.07 in assay [7], 0.267 in [9] and -0.0955 in [10]. Moreover, the z-score in [8] is -0.309 (inactive).
Turning to `CC(C)=C1C(=O)C(c2ccccc2)=C2CN3C(=O)N(CCc4ccccc4)C(=O)[C@]3(Cc3ccc(C(F)(F)F)cc3)[C@H]21`, the composite z-score in [1] is 1.11; in [2] it was -0.192; in [3], 0.0977; in [4], -0.122; in [5], 0.816; in assay [6], 0.757. Besides, the composite z-score in assay [7] came to 0.844; in assay [9], 0.693; in assay [10] it was 0.281. Besides, the z-score in assay [8] is 0.845 (inactive).
For `[N-]=[N+]=NCc1ccccc1[C@H]1OC(c2ccc(OCCCO)cc2)=N[C@@]1(Cc1ccccc1N=[N+]=[N-])C(=O)NCC(O)CO` (stereo not given in full), the composite z-score in [1] was -0.0235; in assay [2], 0.651; in assay [3], 0.0342; in assay [4] it was 0.867; in [5], 1.24; in assay [6] it was 1.68. Moreover, the composite z-score is 1.13 in assay [7], 1.43 in assay [9] and -0.31 in assay [10]. In addition, the z-score in assay [8] is 1.5 (inactive).
With `CC(=O)NCCCC[C@@H]1NC(=O)[C@@H]2C[C@H](C(=O)NCCCCCN)[C@H](c3ccc(O)cc3)N2C1=O`, the composite z-score in [1] turned out to be 0.95; in assay [2], 1.25; in assay [3] it was 0.088; in assay [4], 0.864; in [5], 0.702; in assay [6], 0.995. The composite z-score in assay [7] was 1.43; in assay [9] it was 0.491; in [10], -0.334. Also, in assay [8], the z-score was 0.604 (inactive).
`CO[C@H]1O[C@H](CO)[C@@H](OC(=O)Nc2ccc3c(c2)OCO3)[C@H](OC(=O)Nc2ccc3c(c2)OCO3)[C@@H]1OC(=O)Nc1ccc2c(c1)OCO2`: the composite z-score was -0.202 in assay [1]; 0.584 in [2]; 0.256 in [3]; 1.21 in assay [4]; 1.26 in assay [5]; 1.78 in assay [6]. Further, the composite z-score came out at 1.2 in assay [7], 0.338 in assay [9] and 0.0818 in [10]. Also, the z-score in [8] is 2.2 (inactive).
Consider `CCC#CCN(Cc1ccccc1Br)[C@H](/C=C/C1CC1)[C@@H](O)Cc1ccccc1`, for which the composite z-score in assay [1] is 0.689; in assay [2], 0.131; in [3], -0.17; in assay [4] it was -0.548; in [5], -1.46; in assay [6], -0.285. For the same molecule, the composite z-score in assay [7] was -0.33; in assay [9], -0.17; in assay [10], -0.169. Moreover, the z-score in assay [8] was -1.96 (inactive).
As for `Cc1ccc(S[C@]2(C(=O)O)CC(=O)N(C3CCCCC3)[C@@H]2c2ccc(CO)cc2I)cc1`, the composite z-score is -0.0155 in assay [1]; 0.165 in [2]; -0.0986 in assay [3]; 0.52 in [4]; 0.762 in assay [5]; 1.43 in assay [6]. Moreover, the results for the composite z-score in [7], in assay [9] and in assay [10] were 1.2, 1.23 and -0.0898, respectively. Besides, the z-score in assay [8] was -0.163 (inactive).
For the molecule `C=CCN1Cc2ccccc2[C@@H]2OC(c3ccc(OCCCO)cc3)=N[C@]2(CC=C)C1=O`, the composite z-score is 1.41 in assay [1]; 0.629 in [2]; 0.32 in assay [3]; 0.0911 in assay [4]; 0.848 in [5]; 0.955 in assay [6]. Moreover, the results for the composite z-score in assay [7], in assay [9] and in [10] were 1.06, 2.47 and -0.159, respectively. Further, in assay [8], the z-score was -0.479 (inactive).
With `CC(C)(C)OC(=O)CC[C@@]1(C(=O)NCC(O)CO)N=C(c2ccc(OCCCO)cc2)O[C@@H]1c1ccccc1CN=[N+]=[N-]` (stereo not given in full), the composite z-score in [1] is 0.316; in assay [2] it was 1.86; in assay [3] it was -0.0249; in assay [4] it was 0.426; in assay [5], 1.49; in [6], 1.01. The composite z-score in assay [7] is 1.48; in [9] it was 0.544; in [10], -0.0994. For the same molecule, in assay [8], the z-score is 3.3 (inactive).
Regarding `O=C1N(Cc2ccccc2)c2ccccc2C[C@]12N=C(c1ccc(OCCCO)cc1)O[C@@H]2c1ccccc1`, the composite z-score was 0.0854 in [1]; 0.278 in assay [2]; -0.125 in assay [3]; 0.576 in [4]; 0.699 in assay [5]; 0.888 in assay [6]. The composite z-score in assay [7] is 1.09; in assay [9], -0.0607; in assay [10] it was -0.0994. Besides, the z-score in assay [8] was -0.724 (inactive).
As to `CCOC(=O)C[C@H]1[C@H](OC(=O)c2ccccc2-c2ccccc2)[C@@H](NC(=O)c2ccc3ccccc3n2)c2cc(OCCCO)ccc2N1C(=O)Cc1ccc(OC)cc1`, the composite z-score in [1] was 0.139; in [2], 0.394; in assay [3] it was -0.0715; in [4], 0.158; in assay [5] it was 0.383; in assay [6] it was 0.336. Besides, the results for the composite z-score in assay [7], in assay [9] and in assay [10] were 0.028, 0.311 and -0.142, respectively. Besides, in assay [8], the z-score is 0.63 (inactive).
For `CCOC(=O)C=Cc1cccc(C)c1O`, the composite z-score in assay [1] was -0.071; in assay [2], -0.232; in assay [3] it was -0.0348; in assay [4] it was -0.0154; in [5], 0.177; in assay [6], 0.306. For the same molecule, the composite z-score was -0.155 in [7], -0.488 in [9] and -0.236 in assay [10]. The z-score in [8] was 1.5 (inactive).

(Values after PubChem BioAssay.)
